In PubChem BioAssay AID1259311 (ICCB-Longwood Screening Facility, Harvard Medical School, 2017):
Where “and” joins values, the source holds several entries; their conditions need not be identical. Equal entries are not always repeated. Hit rate of the full screen: of about 330,000 compounds, about 1,100 (0.33%) were called active. The full list was thinned out, with actives kept by preference. A number with no mark means an inactive call. No stated cut-off is given here; in the data, active means inhibition above about 85%; inactive means the rest.

Experiment: growth inhibition of S. aureus RN4220, primary screen, OD600 (AID 1259311);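 further: plate controls were untreated cells for no effect and reference antibiotic for full effect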
Conditions: OD600, 16 h, active compounds read high

With `Cc1cc(C(=O)CCl)c(C)n1CC1COc2ccccc2O1` (stereo unspecified) the inhibition was 93.5% (active).
With `O=C(Nc1ccccc1)Oc1cccc2cccnc12` the inhibition was 94.9% (active).
In the case of `Oc1ccccc1C1=NN(c2ccccc2)C(c2ccccc2)C1` (stereo unspecified), the inhibition is reported as 94% (active).
In the case of `Cc1cccc(NC(=S)Nc2ccc(Cl)c(Cl)c2)c1`, the inhibition is reported as 98.8% (active).
With `Cn1ccc(=Nc2ccc(NC(=O)c3ccc(N=c4ccn(C)c5ccc([N+](=O)[O-])cc45)cc3)cc2)cc1` the inhibition was 95.4% (active).
In the case of `O=C(c1ccncc1)c1ccc([N+](=O)[O-])cc1`, the inhibition is reported as 75% (active).
In the case of `CCCc1ccc(OCC(=O)NNC(=S)NC(=O)c2ccco2)cc1`, the inhibition is reported as 102% (active).
With `CC(Oc1ccc2ccccc2c1)C(=O)NNC(=S)NC(=O)c1ccco1` (stereo unspecified) the inhibition was 92.3% (active).
With `COc1c(N2CCN(C(=S)Nc3ccccc3F)C(C)C2)c(F)cc2c(=O)c(C(=O)O)cn(C3CC3)c12` (stereo unspecified) the inhibition was 99.8% (active).
For `CCOC(=O)C1=C(c2ccc(OC)cc2)C(=O)c2ccccc2C1=O`, the inhibition was 96.9% (active).
For `O=S(=O)([N-]c1nc2ccccc2nc1-[n+]1ccc(Cc2ccccc2)cc1)c1ccc(Br)s1`, the inhibition was 94.6% (active).
For `CCN1/C(=C/c2ccc3ccc(C)cc3[n+]2CC)Sc2ccccc21`, the inhibition was 100% (active).
With `COc1ccc(C2=NN(c3nc4ccccc4s3)C(=O)C2)cc1` the inhibition was 97.7% (active).
In the case of `NC1=NCC(Cc2ccc(O)cc2)N1CC1CCCCC1` (stereo unspecified), the inhibition is reported as 4.08% and -3.38%.
With `COC(=O)C1=C(C)N(c2ccc(C)cc2)/C(=C/c2ccc(O)cc2)C1=O` the inhibition was 84.9% (active).
For `CCOC1OC(C(=O)N2CCCCCCC2)=CC(c2ccc(C(F)(F)F)cc2)C1CCCO` (stereo unspecified), the inhibition was 7.41% and 6.78%.
In the case of `O=C(/C=C/c1ccc([N+](=O)[O-])o1)NNC(=O)c1ccc(F)cc1`, the inhibition is reported as 99.6% (active).
In the case of `COc1ccc(-c2csc3ncnc(N4CCN(S(=O)(=O)c5ccccc5C#N)CC4)c23)cc1`, the inhibition is reported as 96.6% (active).
With `C/[N+]([O-])=C\c1ccc([N+](=O)[O-])o1` the inhibition was 97.6% (active).
In the case of `COc1ccc2c(c1)OC(O)(C(F)(F)C(F)F)CC2=O` (stereo unspecified), the inhibition is reported as 99.2% (active).
With `CCOCC(=O)Nc1ncc(S(=O)(=O)c2ccc([N+](=O)[O-])cc2)s1` the inhibition was 90.6% (active).

Point of comparison: `O=C(NN=Cc1ccc(F)cc1)c1ccc(F)cc1`, inhibition 4.01%. Against it:
- Cc1ccsc1C(=O)OCC(=O)c1cc(C)n(CC2CCCO2)c1C (stereo unspecified) — lower, 2.84%
- O=C1C(=O)N(CC2COc3ccccc3O2)c2ccccc21 (stereo unspecified) — higher, 5.32%
- CON=Cc1ccc(Sc2ccc(C)cc2)c([N+](=O)[O-])c1 — lower, -19%
- NC(=O)C1CCN(C(=O)COc2cccc3cccnc23)CC1 — lower, -6.77%
- OCc1ccc(OCCCOc2cccc3cccnc23)cc1 — higher, 4.11%
- CCCOc1ccc(NC=CC(=O)C(C)(C)C)cc1 — higher, 7.56%
- Cc1cc(C(=O)NN=Cc2ccncc2)c(C)o1 — lower, -0.256%
- CNC(=S)NN=C(C)c1ccc(C(C)(C)C)cc1 — lower, 0.974%
- O=C1C2N=NN(CC(=O)N3N=C(c4cccc5ccccc45)CC3c3ccccc3)C2C(=O)N1c1ccccc1 (stereo unspecified) — higher, 7.1%
- Cc1ccc(N2C(=O)C3N=NN(CC(=O)N4N=C(c5cccc6ccccc56)CC4c4ccccc4)C3C2=O)cc1 (stereo unspecified) — lower, 1.33%
- Cc1cccc(NC(=S)NN=C(c2ccccc2)C(C)C)c1 — lower, -4.52%
- Cc1ccc(NC(=S)Nc2ccc(F)cc2)cc1 — lower, -0.939%
- CC(=O)NN=C(C)CC(=O)Nc1ccc2c(c1)OCCO2 — lower, 1.21%
- COc1cc(NS(=O)(=O)c2ccc(NC(=O)c3ccc([N+](=O)[O-])cc3)cc2)ncn1 — lower, 2.54%
- CCc1ccc(NC(=O)c2ccc(Cn3cc([N+](=O)[O-])cn3)cc2)cc1 — higher, 18.3%
- CC(NC(=O)c1nc[nH]c1C(=O)N(C)Cc1ccccc1)C(=O)OC(C)(C)C (stereo unspecified) — lower, 2.94%
- CCc1ccc(C=NNc2nn[nH]n2)cc1 — lower, 0.812%
- O=C(Nn1cnnc1)c1ccc([N+](=O)[O-])cc1 — higher, 4.07%
- O=C(Nc1ccccc1C(=O)Nc1ccncc1)c1ccc([N+](=O)[O-])cc1 — lower, 3.63%
- Cc1c(NC(=O)C(=O)C=C(O)c2ccccc2)c(=O)n(-c2ccccc2)n1C — lower, -0.817%
- C#CCOCCOCCOCCNc1nc(N2CCN(C(=O)C(CCCCN)n3cc(CCC(=O)O)nn3)CC2)nc(N2CCN(C(=O)C(C(C)O)n3cc(CCCCN)nn3)CC2)n1 (stereo unspecified) — lower, -0.306%
- Cc1ccc(OCC(=O)NCCCNC(=O)c2ccco2)cc1C — lower, -1.59%
- Cc1ccc(C(=O)NNC(=O)C(C)Oc2ccc3ccccc3c2)o1 (stereo unspecified) — lower, 0.442%
- Cc1ccc(OCC(=O)NNC(=S)NCc2ccccc2)cc1 — lower, 3.38%
- O=C(Nc1ccc2ccccc2c1)/C(=C/c1cccc(Br)c1)NC(=O)c1ccco1 — lower, 0.361%
- Cc1cc(=O)[nH]c(NN=Cc2ccccc2Cl)n1 — lower, 2.01%
- CC(C(O)c1ccccc1)N(C)C(=O)CCc1ccccc1 (stereo unspecified) — lower, 0.814%
- Cc1cc(Cl)ccc1OCCCC(=O)NN=Cc1cccc([N+](=O)[O-])c1 — lower, -5.47%
- CN(C)c1ccc(C(=NO)C(F)(F)F)cc1 — higher, 19.2%
- O=C(CN1C(=O)C(=Cc2ccc(C(F)(F)F)cc2)Sc2ccccc21)NCc1ccco1 — lower, 2.46%
- CC1CN(C(=S)Nc2ccccc2F)CC(C)O1 (stereo unspecified) — lower, -2.44%
- COc1ccccc1NC(=S)N1CCN(c2ccc(F)cc2)CC1 — lower, 3.36%
- S=c1[nH]nc(C2CCCCC2)n1N=C/C=C/c1ccccc1 — lower, 3.47%
- COc1ccc(CNC(=O)CCN2C(=O)c3ccccc3C2=O)cc1 — lower, 0.137%
- COC(=O)c1cc(OC)ccc1-c1ccc(OC)cc1 — lower, -2.37%
- Cc1nn(Cc2ccc(F)cc2)c(Cl)c1C=NNC(=O)c1cccnc1 — higher, 4.34%
- COC(=O)NN=C(C)c1ccc(Br)cc1 — lower, 0.736%
- S=c1[nH]nc(COc2ccccc2)n1N=C/C=C/c1ccccc1 — higher, 7.1%
- CN1CCN(N=Cc2nc(-c3ccccc3Cl)n3ccccc23)CC1 — higher, 7.72%
- O=S(=O)(NCc1ccccn1)c1ccc(Br)s1 — higher, 8.79%
- CN1CCc2c(sc(N=Cc3cc(Cl)ccc3O)c2C#N)C1 — higher, 5.61%
- CC1CN(C(C)CO)C(=O)c2cccc(NC(=O)Nc3ccc(C(F)(F)F)cc3)c2OC1CN(C)C (stereo unspecified) — lower, 0.322%
- COc1ccccc1NC(=O)c1ccc2nc(N3C(=O)CCC3=O)sc2c1 — lower, 2.05%
- COc1ccc(C(=O)Nc2cccc(/C=C(/CCC(=O)O)c3nc4ccccc4s3)c2)cc1 — higher, 19.7%
- CCN1CC2C3C(=O)N(Cc4ccccc4)C(=O)C3[C@](C)(C1=O)N2C(=O)c1ccc(C)cc1 (stereo partly specified) — lower, 3.51%
- CC(=O)OC1CC[C@@]2(C)C(CCC3C4CCC(C(C)O)[C@@]4(C)CC(=O)C32)C1 (stereo partly specified) — lower, 3.21%
- COC(=O)C1(C)NC(c2ccc(C)cc2)C2C(=O)N(c3ccc(F)cc3)C(=O)C21 (stereo unspecified) — lower, -0.392%
- O=C(NCc1ccccc1)C1=CC(c2ccc(C(F)(F)F)cc2)CC(OCc2ccc(CO)cc2)O1 (stereo unspecified) — higher, 5.86%
- Nc1nonc1C(=O)NN=Cc1ccc([N+](=O)[O-])o1 — higher, 21.6%
- O=C(O)c1ccc(NN=Cc2cc3ccccc3nc2Cl)cc1 — lower, -0.883%
- CCCCC1CC1C(NC(=O)c1ccccc1)c1ccccc1C(F)(F)F (stereo unspecified) — higher, 9.97%
- Cc1cccc(C(=O)Oc2ccccc2C=NNc2ccc([N+](=O)[O-])cc2)c1 — lower, -8.66%
- NC(COc1cc(Cl)cc(Cl)c1)=NO — lower, 1.6%
- COc1ccc(S(=O)(=O)N2CCN(c3ncnc4c(-c5ccccc5)nsc34)CC2)cc1 — higher, 4.04%
- COc1ccc(-c2csc3ncnc(N4CCN(S(=O)(=O)c5cccc(F)c5)CC4)c23)cc1 — lower, 2.78%
- Cc1ccc(NCC(=O)NN=Cc2ccc([N+](=O)[O-])o2)cc1 — higher, 7.24%
- Cc1cccc(NC(=O)c2ccc([N+](=O)[O-])o2)c1 — higher, 35.2%
- COc1cc(C=NNC(=O)c2cccc([N+](=O)[O-])c2)ccc1O — lower, -1.37%
- COc1ccc(S(=O)(=O)Nc2ccc3c(c2)C(=O)N(C(C)CO)CC(C)C(CN(C)CC2CC2)O3)cc1 (stereo unspecified) — lower, 1.05%
- CC(=NNc1cc(C)nc(NCc2ccccc2)n1)c1ccc([N+](=O)[O-])cc1 — lower, -7.45%
- COc1ccc2c(c1)SC(C)CC2=O (stereo unspecified) — lower, -12.2%
- COc1ccc2c(c1)C(=O)CC(c1ccccc1)O2 (stereo unspecified) — lower, 2.06%
- CC(=O)OCC(=O)C1CCC2C3CCC4CC(O)CC[C@]4(C)C3C(=O)C[C@]12C (stereo partly specified) — lower, 2.69%
- CC(NC(=O)c1nc[nH]c1C(=O)NC(C)c1ccccc1)C(=O)OCc1ccccc1 (stereo unspecified) — higher, 6.68%
- Cc1cc(NC(=O)COc2ccc([N+](=O)[O-])cc2)no1 — lower, -0.977%
- CC(C)c1nnc(NC(=O)COC(=O)/C=C/c2ccc([N+](=O)[O-])cc2)s1 — lower, -2.74%
- COC(=O)C1=C(C(=O)OC)C2Nc3ccccc3[C@@]23CC(C(=O)OC)N(C(=O)c2cccs2)C3=N1 (stereo partly specified) — lower, 2.73%
- CCN(CC)S(=O)(=O)c1cccc(-c2n[nH]c(=S)n2N=Cc2ccc(OC)cc2)c1 — higher, 15%
- CC(C)CC(NC(=O)c1[nH]cnc1C(=O)NC(C)C(=O)OC(C)(C)C)C(=O)OC(C)(C)C (stereo unspecified) — higher, 4.67%
